Hits are enriched below; roughly 5.3% of the tested compounds scored in any of these assays.
Coupling enz – inhibits coupling enzyme system, counter-screen for aldolase hits; actives 0.67% (n = 290,000); coupling enzyme system counterscreen, AmpLite Red fluorescence; AID 2472; activity change, negative = inhibition, % at 58.2 µM, hits read low; in the data active means activity change below about -30%
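Counterscreen of the coupled detection system alone, without aldolase: glyceraldehyde-3-phosphate coupling enzymes plus AmpLite Red readout. Compounds at 57.5 uM final, 10 min RT preincubation, 20 min RT reaction, fluorescence 525/598 nm.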
Tau fibril FP – tau fibrillization inhibition (FP) | P10636 | K18 P301L tau heparin fibrillization, Alexa594 FP, 6 h | Potency, µM (top dose mostly 57.7 µM), inactives show at the top dose activity, negative = inhibition, hits mostly inhibitors | actives 0.39% (n = 280,000) | AID 1468; further: potency means the concentration at half of the fitted maximal effect; nearly all actives have a fitted effect of over 55% in size
Target sequence (P10636 561-689 P618L limits assumed): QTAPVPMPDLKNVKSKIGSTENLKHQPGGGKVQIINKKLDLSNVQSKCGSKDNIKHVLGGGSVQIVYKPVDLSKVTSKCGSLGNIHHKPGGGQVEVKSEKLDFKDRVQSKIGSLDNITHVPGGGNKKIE
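Steps: dispense K18 P301L tau (15 uM plus 0.24 uM Alexa 594 tracer, final) in pH 7 sodium acetate; add compound; add heparin (20 uM final); incubate 6 hr, 37 C; add ThT (30 uM final); after 1 hr ambient, read FP.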
Tau ThT inhib – blocks human tau fibril formation measured by thioflavin T; Potency, µM (top dose mostly 57.4 µM), without a hit: at the highest dose activity, negative = inhibition, most hits filed as inhibitors; recombinant tau K18 P301L, heparin-induced fibrillization, ThT fluorescence; AID 1460; actives 2.1% (n = 270,000); P10636; further: potency means the concentration at half of the fitted maximal effect; nearly all actives have a fitted effect of over 55% in size
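Fibril formation assay: tau K18 P301L at 15 uM with trace Alexa 594 label, heparin inducer 20 uM, pH 7 sodium acetate buffer, 37 C for 6 hr; endpoint ThT signal.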
Tau fluor cs – counter-screen for tau fibril formation inhibitors. tau K18 P301L (four-repeat tau fragment) Alexa594 fluorescence, heparin fibrillization. Potency, µM (titrated, usually from 57.7 µM), inactives show at the top dose activity change, negative = decrease. actives 0.93% (n = 280,000); further: potency means the concentration at half of the fitted maximal effect; nearly all actives have a fitted effect of over 55% in size
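Human K18 P301L tau (15 uM unlabeled plus 0.24 uM Alexa 594-labeled, final) in 100 mM sodium acetate pH 7 was mixed with compound and 20 uM heparin and incubated 6 hr at 37 C.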
KDM4E inh – blocks human JMJD2E demethylase activity; B2RXH2; JMJD2E catalytic domain, FDH-coupled NADH fluorescence (FDH is formaldehyde dehydrogenase); Potency, µM (series often up to 57.1 µM), without a hit: at the highest dose activity change, negative = inhibition, most hits filed as inhibitors; actives 1.6% (n = 230,000); active means well fitted inhibition curve with a large enough effect, not every such curve was filed as active; inconclusive means small, poorly fitted or top-dose-only effect, or another doubt; inactive means no such curve, though single readings can be large or run the other way;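 further: potency means the concentration at half of the fitted maximal effect; 0% = wells with enzyme and -100% = buffer wells without enzyme; nearly all actives have a fitted effect of over 50% in size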
Target sequence (B2RXH2 1-337 limits assumed): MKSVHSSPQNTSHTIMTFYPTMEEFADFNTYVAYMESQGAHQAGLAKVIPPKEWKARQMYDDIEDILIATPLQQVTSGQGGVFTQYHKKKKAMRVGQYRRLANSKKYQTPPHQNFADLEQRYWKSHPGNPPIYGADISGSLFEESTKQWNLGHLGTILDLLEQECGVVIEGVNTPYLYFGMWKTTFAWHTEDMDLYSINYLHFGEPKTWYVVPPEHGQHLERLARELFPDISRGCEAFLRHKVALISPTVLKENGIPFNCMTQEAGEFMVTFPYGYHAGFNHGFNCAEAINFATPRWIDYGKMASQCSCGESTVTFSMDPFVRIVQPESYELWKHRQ
Sfp inh – blocks B. subtilis Sfp PPTase activity; Potency, µM, inactives show largest response in the series, negative = inhibition, actives largely listed as inhibitors; actives 3.5% (n = 310,000); AID 1490; Biochemical Sfp PPTase activity, qHTS;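 further: the enzyme is Sfp with the accession as filed and its product quenches rhodamine fluorescence; potency means the concentration at half of the fitted maximal effect; 0% = enzyme reaction without inhibitor and -100% = no enzyme wells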
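With Hepes-Na pH 7.6 buffer containing 10 mM MgCl2, Sfp (15 nM) modified BHQ-2-YbbR (12.5 uM) using rhodamine-CoA (5 uM). Two reads 30 minutes apart at 525/598 nm yielded each well's rate.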
* hit, by the source's call; ? = inconclusive; . = not tested or not shown; [ ] = dose if it differs, or a comment. Unless noted, the call rests on the fitted dose curve; in most records, active means well fitted curve in the direction sought with a large enough effect; inconclusive means small, poorly fitted or top-dose-only effect, or another doubt; inactive means no such curve, though single readings can be large; an effect the other way counts as inactive or inconclusive. Unless noted, on the % scale 0 is the no-effect control and ±100 the full control effect.

SMILES	Coupling enz	Tau fibril FP	Tau ThT inhib	Tau fluor cs	KDM4E inh	Sfp inh
COc1ccc(/C(O)=C2/C(=O)C(=O)N(CCCN(C)C)C2c2ccc(C)o2)cc1Cl (stereo unspecified)	-6.9	3.6%	-8.3%	-3.6%	-16.6%	89.1µM*
CC(=O)NCCC(=O)Nc1nc(-c2c[nH]c3ccccc23)cs1	-6.0	.	.	.	.	6.1%
Cc1cc(NC(=O)/C=C/c2ccco2)ccc1NC(=O)c1ccccc1	2.4	3.6%	1.3%	-1.4%	-3.5%	12.6µM*
O=C(CSCc1ccco1)Nc1cc(C(F)(F)F)ccc1N1CCOCC1	-0.7	?	?	-22.7%	-1.1%	56.2µM*
CC(=O)OC[C@@H]1O[C@@H](O/N=C2/C[C@@H](O)[C@@H](O)[C@@H]3[C@H]4C(=O)N(c5ccc(F)cc5F)C(=O)[C@@H]4CC[C@@H]23)[C@H](OC(C)=O)[C@H](OC(C)=O)[C@@H]1OC(C)=O	2.4	-3.9%[11.6 µM]	-1.3%[11.5 µM]	-0.5%[11.6 µM]	.	18.0%
N#C/C(=C\c1cccc(O)c1)c1nc2ccccc2o1	-3.1	?	?	?	?	79.4µM*
C=CC1=C2C=C(C3CC3)N(CCCCO)C=C2C(=O)C(C)(OC(=O)c2ccco2)C1=O (stereo unspecified)	-42.4*	?	?	-9.0%[11.6 µM]	?	9.7%
Cc1cc(C)c(NC(=S)NCC2CCN(C(C)c3ccccc3)C2)c(C)c1 (stereo unspecified)	-48.9*	?	?	-15.6%	-3.1%	3.55µM*
O=C(COc1cccc(Cl)c1)N/N=C\c1cc2ccccc2nc1Cl	0.6	-12.3%	-4.0%	-13.8%	?	-18.4%
Cc1ccc(C(=O)NC2CC3CCCC(C2)N3C(=S)NCc2ccco2)cc1 (stereo unspecified)	1.6	-13.7%	?	-24.6%	0.9%	44.7µM*
CN(C)c1ncc2nc(-c3ccc(Cl)cc3)c(=O)n(Cc3cccs3)c2n1	2.6	.	.	.	.	-5.8%
CCN(CC(=O)Nc1ccccc1Br)Cc1nc2ccccc2c(=O)[nH]1	-3.3	-1.7%	-2.1%	-7.2%	-3.8%	10.3%
C[C@]12C=CC(=O)C=C1CCC1C2C(=O)C[C@]2(C)C1CC[C@]2(O)C(=O)CO (stereo partly specified)	0.4	10.1%	-3.6%	0.1%	5.0%	8.5%
COc1cc2c(cc1OC)C(COc1ccc3c(C)cc(=O)oc3c1)N(C(=O)c1ccccc1C)CC2 (stereo unspecified)	.	-10.1%	1.2%	-0.6%	.	.
Cc1cccc(-c2noc(CNC(=O)c3ccoc3C)n2)c1	.	.	.	.	.	31.6µM*
O=C(Cc1ccccc1)N/N=C/c1cc(Br)cc(Cl)c1O	-1.8	-2.5%	?	?	6.31µM*	-2.0%
O=C(/C=C/c1ccc(O)cc1)c1ccc(O)cc1O	-1.2	7.6%	10µM*	?	0.3%	-9.9%
CCCCCC/C(C)=C1/SC(=S)NC1=O	11.4	0.4%	-20.0%	-14.4%	0.4%	2.6%
CN1CCN(c2ncnc3c2[nH]c2ccc(F)cc23)CC1	-1.5	9.3%	-5.1%	-5.0%	?	2.1%
O=C(CC(=O)N/N=C/c1ccccc1)NCc1ccccc1	-39.9*	-2.2%	-6.2%	-4.5%	6.6%	22.5%
COc1cc([N+](=O)[O-])cc(/C=N/NC(=O)c2cccnc2)c1O	4.0	5.8%	?	-17.8%	8.91µM*	1.0%
O=C(CSc1nnc(C2CC2)n1Cc1ccccc1)N1CCN(S(=O)(=O)c2ccccc2)CC1	1.7	5.8%	-5.7%	-4.0%	2.3%	-4.8%
O=C(Nc1ccc([N+](=O)[O-])cc1)Nc1ccc2[nH]c(=O)[nH]c2c1	-4.3	23.2%	8.91µM*	8.91µM*[quencher]	-22.8%	-4.1%
CCN(C(=O)Cn1c(=O)n(Cc2ccc3c(c2)OCO3)c(=O)c2ccc(C(=O)NC3CCCCC3)cc21)c1cccc(C)c1	.	-14.3%	-7.1%	-15.8%	.	.
COCCc1nn2c(=O)cc(COC(=O)COc3ccccc3C)nc2s1	.	5.0%	-0.9%	8.1%	.	.
SMILES	Coupling enz	Tau fibril FP	Tau ThT inhib	Tau fluor cs	KDM4E inh	Sfp inh
O=C(c1cc(S(=O)(=O)N2CCCC2)c[nH]1)N1CCN(c2cccc(Cl)c2)CC1	.	-0.6%	-0.6%	-11.9%	.	.
Cc1cc(C)cc(-n2c(SCC(N)=O)nc3c([nH]c4ccccc43)c2=O)c1	.	-2.0%	-15.1%	-10.9%	.	.
COc1ccccc1Oc1c(NS(=O)(=O)c2ccc(C(C)(C)C)cc2)nc(-c2ncccn2)nc1OCCO	.	.	.	.	.	56.2µM*
Fc1ccc(NCc2ccccc2-c2nnc(-c3ccccc3Cl)o2)cc1Cl	.	-4.6%	-12.0%	?	.	.
CN1C(=O)CC(c2ccco2)Sc2ccccc21 (stereo unspecified)	4.7	-3.3%	-19.8%	-9.9%	0.6%	12.5%
c1ccc2[nH]c(CCCc3nc4ccccc4[nH]3)nc2c1	-2.4	.	.	.	.	16.1%
Cc1ccc(Cn2c(CN3CCC(C(=O)NCCc4ccccc4)CC3)cc3ccccc32)cc1	.	8.2%	-3.0%	-10.9%	.	.
O=[N+]([O-])c1cc(Br)cc(/C=N/n2cnnc2)c1O	13.6	8.0%	8.91µM*	-1.8%	12.4%	18.4%
Cc1cccc(Nc2n[nH]c(=S)s2)c1C	4.4	-20.9%	?	-18.0%	12.6µM*	20µM*
Cc1cccc(Cn2nc(C)n3c(cc4cc(C)ccc43)c2=O)c1	.	5.5%	4.4%	3.4%	.	.
NC(=O)c1c(NC(NC(=O)c2ccco2)C(=O)c2ccc(Cl)cc2)sc2c1CCCC2 (stereo unspecified)	-2.3	-9.3%	25.1µM*	?	?	56.2µM*
CC(C)c1ccc(Nc2nnns2)cc1	0.2	-4.5%	.	-6.4%	-8.0%	20µM*
O=C(Nc1ccc(Cl)cc1)C1CCC(CNS(=O)(=O)c2ccc(Br)s2)CC1 (stereo unspecified)	.	?	9.5%	-17.2%	.	.
COc1ccccc1C(=O)Nc1ccc2nc(N3CCC(C)CC3)cc(C)c2c1	.	17.7%	8.91µM*	7.94µM*[quencher]	.	.
CCCCCNC(=O)c1ccc2c(=O)[nH]c3c(C(=O)NCC4CCCO4)sc(=S)n3c2c1 (stereo unspecified)	6.8	10.2%	14.1µM*	-28.5%	-7.0%	50.1µM*
COc1ccccc1/C=C(\C#N)c1nc(-c2cc3ccccc3oc2=O)cs1	.	?	-14.6%	?	.	.
Nc1nc(-c2ccccc2)c(N=Nc2cccc3ccccc23)s1	-5.7	17.8µM*	2.82µM*	3.16µM*[quencher]	-9.4%	13.0%
COCc1cc(=O)n2[nH]c(-c3ccco3)cc2n1	4.1	-0.4%	-13.3%	-3.6%	?	-6.8%
Cc1ccc(/C=C2\SC(=S)N(C3CCS(=O)(=O)C3)C2=O)cc1 (stereo unspecified)	2.2	?	?	-15.8%	1.9%	10.6%
C=CC#CC1(O)CC(C)[N+](C)(C)CC1C (stereo unspecified)	-0.7	-0.7%	0.5%	-3.2%	-12.6%	39.8µM*
